# Test results reported in PubChem BioAssay (NCI).
# Compounds without any hit were thinned out: in the full panel of roughly 83,000, 20% have a hit.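 Cell lines were cultured in 96-well plates, exposed to a single compound concentration, and assessed for percent growth 48 hours later.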 Unmarked numbers belong to inactive results. The source made the active and inactive calls. The calls were made as follows: active = growth percent below 10; inactive = the rest.
# Columns and labels:
# Assay in all cases: NCI-60 one-dose screen, 48 h (100 = growth as untreated, 0 = no growth, -100 = all killed)
# Settings in all cases: 10 µM unless noted
# RPMI-8226 leukemia = tested on: RPMI-8226 leukemia
# OVCAR-8 ovarian = tested on: OVCAR-8 ovarian
# OVCAR-5 ovarian = tested on: OVCAR-5 ovarian
# OVCAR-4 ovarian = tested on: OVCAR-4 ovarian
# SK-OV-3 ovarian = tested on: SK-OV-3 ovarian
# IGROV1 ovarian = tested on: IGROV1 ovarian
# OVCAR-3 ovarian = tested on: OVCAR-3 ovarian
# NCI/ADR-RES ovarian = tested on: NCI/ADR-RES ovarian
# T-47D breast = tested on: T-47D breast
# HS 578T breast = tested on: HS 578T breast
Compound,growth (RPMI-8226 leukemia),growth (OVCAR-8 ovarian),growth (OVCAR-5 ovarian),growth (OVCAR-4 ovarian),growth (SK-OV-3 ovarian),growth (IGROV1 ovarian),growth (OVCAR-3 ovarian),growth (NCI/ADR-RES ovarian),growth (T-47D breast),growth (HS 578T breast)
COc1ccc2c(c1)nc(N)c1c3cc(OC)c(OC)cc3cn21,42.8%,40.9%,62.5%,69.8%,43.9%,65.4%,37.6%,33.9%,64%,
CN1CCN(CC(=O)Nc2nc3c(s2)Nc2cc(Cl)c(Cl)cc2NC3=O)CC1,108%,99.3%,113%,116%,99%,110%,115%,,98.1%,107%
Oc1ccccc1C=Nc1ccccc1N=Cc1ccccc1O.[Cu+2],19.1%,15.1%,103%,35.5%,76%,55.5%,71.7%,,20.2%,137%
COc1cc(OC)c2sc(-c3ccc(-n4cncc4-c4ccc(N)cc4)cc3)nc2c1,64%,77.4%,100%,63.1%,120%,104%,77.6%,,60.6%,103%
Oc1[nH]c2ccccc2c1/C=c1/ccc2c(c1)N=C(c1cc(F)cc(F)c1)N=2,27.5%,76.9%,85%,57.8%,85%,63.3%,55.9%,61.4%,40.3%,69.4%
CCC(=O)Nc1ccccc1C#C/C=C\C#Cc1ccccc1C(F)(F)F,100%,106%,53.8%,85.8%,52.3%,-21.8% (active),70.2%,27.2%,65.4%,17.1%
c1cnc2n[nH]c(Nc3ncnc4c3sc3ncccc34)c2c1,88.1%,96.8%,93.2%,102%,102%,109%,111%,,93.5%,117%
C=Cc1nn2c(CCC(=O)c3nc4ccccc4[nH]3)nnc2s1,110%,108%,102%,110%,106%,106%,107%,100%,106%,
CC(=O)c1nc2ccccc2n1CCn1cc(CC(N)C(=O)O)c2ccccc21 (centres undefined),90%,99%,96.9%,98.8%,108%,99.1%,108%,97.5%,106%,109%
CCCCc1nc(Cl)c(CO)n1Cc1ccc(-c2ccccc2-c2nn[nH]n2)cc1,115%,103%,101%,109%,106%,104%,111%,105%,110%,110%
O=C(CCc1nnc(Cn2cncn2)o1)c1nc2ccccc2[nH]1,108%,107%,107%,111%,116%,118%,122%,105%,108%,127%
c1ccc(-c2nnc(Nc3nnc(-c4ccccc4)s3)s2)cc1,87.8%,103%,100%,101%,96.8%,86.7%,105%,,93.8%,100%
Cc1[nH]n(C(N)=S)c(=O)c1N=Nc1ccc(F)c(Cl)c1,78.2%,91.2%,102%,94.9%,280%,102%,88.3%,117%,249%,127%
O=C1CN(CO)C(=O)CN1CO,103%,99.7%,94.6%,111%,111%,105%,113%,,107%,101%
COC1=CC(c2ccc[nH]2)=N/C1=C\c1[nH]c(C)c(C(=O)CCC(=O)Oc2ccc3c(c2)CCC2C3CC[C@]3(C)C(=O)CC[C@@H]23)c1C (some centres undefined),68.3%,80.8%,55.6%,67.7%,85.5%,79.5%,89.1%,,79.2%,69.8%
O=C(Nc1ccc(Oc2ccc(NC(=O)Nc3ccc([N+](=O)[O-])cc3)cc2)cc1)Nc1ccc([N+](=O)[O-])cc1,-53.5% (active),10.1%,6.63% (active),34.5%,12.8%,-13.2% (active),8.26% (active),8.82% (active),1.54% (active),23.3%
O=C1C2C3C=CC(O3)C2C(=O)N1Nc1ccccc1 (centres undefined),108%,105%,97.4%,102%,118%,124%,113%,,112%,111%
COc1ccc(-c2noc(N)c2-c2cc(OC)c3c(c2)OCO3)cc1,7.65% (active),26.6%,61.6%,91.7%,27.6%,44.6%,-9.87% (active),,33.7%,21.4%
CCN(CC)CCCNCCCNc1cc(OC)cc2cccnc12,81.3%,88.8%,94.5%,-62.3% (active),111%,73.9%,32.8%,93.2%,64.7%,94.9%
